From PubChem BioAssay (NCI) come the findings set out here.

This is part of a sample that, as a whole, favours compounds with a hit. Of some 83,000 tested, about 20% had one in any assay.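 Each cell line was grown in a 96-well plate and treated with one concentration of compound for 48 hours. Values below 10 were considered active.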 Values without a mark were called inactive. The source made the active and inactive calls.

Experiment in all cases: NCI-60 one-dose screen, 48 h (100 = growth as untreated, 0 = no growth, -100 = all killed)
Holding throughout (settings): 10 µM unless noted

The subject of assay [1] is DU-145 prostate.
Assay [2] concerns K-562 leukemia.
The test system of assay [3] is MALME-3M melanoma.
Assay [4] concerns MDA-MB-231 breast.
Assay [5] deals with RXF 393 renal.
In assay [6] the test system is SF-268 CNS.
The test system of assay [7] is SF-539 CNS.
Assay [8] has as its system M14 melanoma.
For assay [9], the system named is SF-295 CNS.
Assay [10] relates to UACC-257 melanoma.

With `O=C1/C(=C/c2ccc(Cl)cc2Cl)CN(S(=O)(=O)c2ccccc2)C/C1=C\c1ccc(Cl)cc1Cl`, the growth was 9.52% (active) in assay [1]; 0.787% (active) in assay [2]; 36.8% in assay [3]; -23.2% (active) in assay [4]; -87% (active) in assay [5]; 4.96% (active) in assay [6]. In addition, the growth in [7] was -54.1% (active); in [8] it was 20.5%.
Regarding `CCCCCN(CCCCC)CCC[C@@H](C)[C@H]1CC[C@H]2[C@@H]3[C@H](OCCCN)C[C@@H]4C[C@H](OCCCN)CC[C@]4(C)[C@H]3C[C@H](OCCCN)[C@]12C`, the growth in [1] is 76.5%; in assay [2], -19.4% (active); in assay [3], 62.2%; in [4], 37%; in [5] it was 87.1%; in assay [6], 87.5%. Further, the growth was -21.9% (active) in assay [7] and 42.8% in assay [8].
Consider `COc1ccc(/C=C2\N=C3SC=C(N)N3C2=O)cc1`, for which the growth in assay [1] is 26.5%; in assay [2] it was 5.29% (active); in assay [3], -15.3% (active); in assay [4] it was 42.5%; in assay [5], -21.2% (active); in assay [6], 37.3%. Further, the growth in assay [7] was 26.7%; in assay [8], 24.8%.
Turning to `COC(/C=C/c1ccc([N+](=O)[O-])cc1)OC`, the growth in [1] was 119%; in [2], 105%; in assay [3] it was 109%; in assay [4], 91.2%; in [5], 87.5%; in [6], 106%. Besides, the values for the growth in assay [9], in [10] and in assay [8] were 106%, 90.8% and 77.2%, respectively.
On to `COc1cc(-c2c3sc(=O)[nH]c3nc3c2c(=O)[nH]n3C(C)C)cc2c1OCO2`, for which the growth in [1] is 119%; in assay [2] it was 97.6%; in [3], 121%; in [4] it was 101%; in assay [5], 94.5%; in assay [6], 115%. Besides, the growth in assay [9] is 83.5%; in [10], 99.2%; in [8], 114%.
In the case of `COc1cc(-c2cc(-c3nc4ccc(Cl)cc4[nH]3)[nH]n2)cc(OC)c1OC`, the growth in assay [1] is 57.8%; in assay [2] it was 43.2%; in assay [3], 50.4%; in assay [4] it was 81.1%; in assay [5], 46.6%; in assay [6] it was 81.7%. The growth in assay [10] was 62.9%; in assay [8], 38.1%.
Consider `C=C(CN1CCN(c2cccc(C(F)(F)F)n2)CC1)c1ccc(C(=O)Nc2ccccc2N)cc1`, for which the growth in assay [1] was -23.7% (active); in assay [2] it was 3.45% (active); in assay [3], 20%; in [4], 33.5%; in assay [5], -19.5% (active); in assay [9], 8.13% (active). Further, the growth is 6.53% (active) in assay [7], 16.6% in assay [10] and 18.5% in assay [8].
`CCOC(=O)c1nc(Nc2cc(C)[nH]n2)c2ccccc2n1`: the growth in assay [1] is 109%; in assay [2] it was 99.9%; in assay [3], 116%; in assay [4] it was 108%; in assay [6] it was 101%; in assay [9] it was 107%. Besides, the growth in assay [7] was 95.5%; in assay [10] it was 106%; in [8], 80.9%.
For `Cc1ccc(NC(=O)c2sc3nc4c(cc3c2N)C(=O)CCC4)cc1C`, the growth is 8.18% (active) in [1]; 11.7% in assay [2]; 48.8% in assay [3]; 35.3% in assay [4]; 42.7% in assay [6]; 8.72% (active) in [9]. The growth in [7] is -10.4% (active); in [10], 54.2%; in [8], 8.39% (active).
`CCc1ccccc1NC(=O)c1sc2nc3c(cc2c1N)C(=O)CCC3`: the growth in assay [1] is 2.55% (active); in [2] it was 11%; in assay [3], 60.8%; in assay [4], 36.6%; in assay [6], 40.4%; in [9] it was -3.21% (active). Also, the growth in assay [7] is -1.47% (active); in assay [10] it was 65%; in [8] it was 15.1%.
As to `Cc1cc(Nc2nc(N3CCN(C)CC3)nc3ccccc23)n[nH]1`, the growth in [1] was 88%; in assay [2], 57%; in [3], 69%; in assay [4], 83.2%; in [6] it was 67%; in assay [9], 74.4%. Further, the growth is 76.3% in assay [7], 82.9% in [10] and 50.8% in [8].
`COc1cccc(-n2cc(-c3nc(Nc4cc(C)[nH]n4)c4ccccc4n3)nn2)c1`: the growth was 66.4% in assay [1]; 27% in assay [2]; 42.9% in assay [3]; 63.4% in assay [4]; 64.1% in assay [6]; 37.7% in assay [9]. Besides, the growth was 52.9% in [7], 83.4% in [10] and 54.1% in assay [8].
Turning to `COc1cccc2c1C(=O)c1c(O)c3c(c(O)c1C2=O)C[C@@](O)(/C(C)=N/NC(=O)c1ccc(Cl)cc1)C[C@@H]3OC1CC(N)C(O)C(C)O1` (stereo not given in full), the growth was -0.501% (active) in assay [1]; -19.5% (active) in assay [2]; -74.6% (active) in [3]; -1.48% (active) in assay [4]; -54.8% (active) in [6]; -60.4% (active) in [9]. Also, the growth was -45.5% (active) in assay [7], -57.1% (active) in assay [10] and -60% (active) in assay [8].
Consider `CCOC(=O)N1CCN(c2nc(Nc3cc(C)[nH]n3)c3ccccc3n2)CC1`, for which the growth in assay [1] was 47.5%; in [2], 17.4%; in [3], 77.6%; in assay [4], 63.7%; in assay [6], 42.6%; in [9], 36.5%. Also, the growth in assay [7] is 46.8%; in assay [10] it was 65.7%; in [8], 61.6%.
On to `Cc1cc(Nc2nc(N3CCNCC3)nc3ccccc23)n[nH]1`, for which the growth in [1] is 119%; in assay [2], 81.5%; in assay [3], 80.4%; in assay [4], 103%; in assay [6], 90.6%; in [9], 88%. Further, the growth in assay [7] is 79.4%; in [10] it was 87.1%; in [8] it was 92.5%.
As for `Nc1cc2nc3ccccc3sc-2cc1=O`, the growth is 21.5% in [1]; 28.5% in assay [2]; -7% (active) in assay [3]; 59.2% in [4]; 78.1% in [6]; 65.9% in assay [9]. The growth in assay [7] is 98%; in [10] it was 50.8%; in [8], 81.2%.
With `Cc1ccc(C2CC3c4ccccc4C2C2CCCCN32)cc1` (stereo not given), the growth was 108% in assay [1]; 72% in assay [2]; 85.6% in assay [3]; 109% in assay [4]; 90.1% in assay [6]; 78.4% in [9]. In addition, the growth is 91.4% in assay [7], 59.9% in [10] and 94.5% in assay [8].
As for `CC#Cc1nc2ccccc2c(=O)[nH]1`, the growth in assay [1] was 84.7%; in assay [2] it was 37.8%; in assay [3], 65.5%; in assay [4] it was 26.7%; in [6] it was 53.7%; in assay [9] it was 87.2%. For the same compound, the figures for the growth in assay [7], in [10] and in [8] were 35.6%, 48.2% and 51.9%, respectively.
For the compound `CCCCCCCCCCCCS(=O)CC(C)O` (stereo not given), the growth in assay [1] was 126%; in assay [2] it was 103%; in assay [3] it was 116%; in [4] it was 104%; in assay [6], 139%; in assay [9] it was 100%. Further, the values for the growth in [7], in [10] and in [8] were 97.2%, 94.7% and 107%, respectively.
As to `CCOC(=O)CC(C)=N`, the growth in [1] was 121%; in assay [2], 110%; in assay [3], 99.9%; in assay [4] it was 103%; in [6] it was 130%; in assay [9], 111%. The results for the growth in [7], in assay [10] and in assay [8] were 97.6%, 102% and 102%, respectively.
Turning to `COc1cc(C2CC(=O)Nc3c2c(C)nn3-c2nc3ccccc3[nH]2)cc(OC)c1OC` (stereo not given), the growth in assay [1] is 119%; in assay [2], 99.7%; in [3], 106%; in assay [4], 91.6%; in assay [5], 89.8%; in assay [6] it was 112%. The growth in assay [10] is 96.7%; in [8] it was 92.3%.
As for `COc1ccc(/C=c2/c(=O)[nH]c3nc4sc(C)c(C)c4c(=O)n23)cc1`, the growth in assay [1] is 92.6%; in [2], 81.6%; in assay [3], 92.6%; in [4], 97.3%; in assay [5], 93.7%; in assay [6], 88.5%. In addition, the values for the growth in assay [7] and in [8] were 92.8% and 96.2%, respectively.
Take `O=c1c2cccc3c(NC4CCCCC4)ccc(c32)c2nc3ccccc3n12`: the growth in [1] is 98.7%; in [2], 66.9%; in [3], 96.1%; in assay [4], 82.3%; in [5], 112%; in assay [6], 99.5%. The growth in assay [7] is 96.2%; in [8], 86.7%.
Regarding `CCCCCC(=O)N(CCCC)CCCC`, the growth was 120% in assay [1]; 94.8% in [2]; 96.8% in assay [3]; 99.7% in assay [4]; 115% in assay [6]; 88.2% in assay [9]. For the same compound, the growth in assay [7] is 97.4%; in assay [10], 92.1%; in assay [8] it was 104%.
As for `Cc1cc(Nc2nc(-c3cccnc3)nc3ccccc23)n[nH]1`, the growth in assay [1] is 74.3%; in assay [2], 48.1%; in assay [3] it was 99.1%; in assay [4] it was 95.7%; in assay [6], 58.1%; in assay [9] it was 53.3%. The growth is 34.7% in assay [7], 59.7% in assay [10] and 72.5% in assay [8].
With `O=C(Nc1ccc(F)cc1)Nc1ccc(CCO)cc1`, the growth in [1] was 111%; in assay [2] it was 103%; in assay [3], 94.3%; in assay [4], 114%; in assay [6], 109%; in assay [9] it was 105%. The growth in [7] is 105%; in assay [10], 102%; in [8], 117%.
With `CN1CCCCC1CCN1c2ccccc2Sc2ccc(Cl)cc21` (stereo not given), the growth in assay [1] was 67%; in assay [2], 7.99% (active); in [3] it was 83.2%; in assay [4] it was 65.9%; in assay [6] it was 65.8%; in [9] it was 76.6%. Moreover, the figures for the growth in [7], in [10] and in assay [8] were 90.9%, 67.4% and 45.2%, respectively.
Take `CNC(=S)N/N=C/CSC/C=N/NC(=S)NC`: the growth in [1] was 88.5%; in [2], 15.8%; in assay [3], 72%; in assay [4] it was 83.4%; in assay [6], 102%; in assay [9], 108%. Besides, the growth was 105% in [7], 67.7% in assay [10] and 92.5% in assay [8].
`O=C1Nc2ccc(Br)cc2C12CC(c1ccccc1)=NN2` (stereo not given): the growth was 69.9% in [1]; 23.8% in assay [2]; 37.9% in assay [3]; 50.6% in [4]; 61.4% in assay [5]; 58.7% in assay [6]. Further, the results for the growth in assay [7] and in [8] were 32.9% and 28.2%, respectively.
`C#Cc1nc(Nc2cc(C)[nH]n2)c2ccccc2n1`: the growth in assay [1] was -80% (active); in assay [2] it was 2.59% (active); in assay [3], -70.8% (active); in assay [4], -56% (active); in [6], -86% (active); in [9], -57.9% (active). For the same compound, the growth is -44.5% (active) in [7], -54.9% (active) in [10] and -23.6% (active) in assay [8].
Regarding `CCN(CC)CCCC(C)N/C(=C1\C(=O)NC(=O)\C1=C(/NC(C)CCCN(CC)CC)c1cccc(OC)c1)c1cccc(OC)c1` (stereo not given), the growth was 4.62% (active) in assay [1]; -24.6% (active) in assay [2]; -84.2% (active) in assay [3]; -50.9% (active) in [4]; -20.8% (active) in [5]; -24% (active) in [6]. Moreover, the figures for the growth in assay [7] and in [8] were -80.6% (active) and -75.1% (active), respectively.
